In PubChem BioAssay (NCATS):
Inconclusive results are not listed. The source made the active and inactive calls. Calls follow the shape of the dose curve; as a rule, active = well fitted cell-killing curve with a large enough effect; inconclusive = small, poorly fitted or top-dose-only effect; inactive = flat fitted curve, though single readings scatter.

Experiment: Vero cells viability qHTS for Zika virus inhibitors (AID 1347167)
Settings: cytotoxicity counter-screen (Zika); series mostly up to 45.9 µM
Method in brief: (§1)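 Luminescent ATP readout (CellTiter Glo) after 30 min at 37 degrees C gives viability; cells in DMEM + 4% FBS were treated 24 to 48 hours with compound, following overnight attachment.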

Q: For `N[C@@H](Cc1cc(I)c(O)c(I)c1)C(=O)O`, which outcome is on record?
A: inactive

Q: Which outcome does the source give for `CCOC(=O)Cn1cccc1-c1nc(-c2ccc(OC)cc2)c(-c2ccc(OC)cc2)s1` here?
A: inactive

Q: For `Cc1nc(C2CCCCC2)c(-c2ccc(S(N)(=O)=O)c(F)c2)o1`, which outcome is on record?
A: inactive

Q: With `O=C(Nc1ccc(S(=O)(=O)N2CCOCC2)cc1)c1cc(Cl)ccc1NS(=O)(=O)c1ccc(Cl)s1` as the molecule, how does the outcome read?
A: inactive

Q: Which outcome does the source give for `CCC(=O)O[C@H]1[C@H](O[C@@H]2[C@@H](C)[C@H](O[C@H]3C[C@@](C)(OC)[C@@H](O)[C@H](C)O3)[C@@H](C)C(=O)O[C@H](CC)[C@@](C)(O)[C@H](O)[C@@H](C)C(=O)[C@H](C)C[C@@]2(C)O)O[C@H](C)C[C@@H]1N(C)C` here?
A: inactive

Experiment: HepG2 cells viability qHTS for Zika virus inhibitors (AID 1347168)
Settings: Zika counter-screen; series mostly up to 45.9 µM
Method in brief: as §1

Q: For `N[C@@H](Cc1cc(I)c(O)c(I)c1)C(=O)O`, which outcome is on record?
A: inactive

Q: With `Cc1nc(C2CCCCC2)c(-c2ccc(S(N)(=O)=O)c(F)c2)o1` as the molecule, how does the outcome read?
A: inactive

Q: For `O=C(Nc1ccc(S(=O)(=O)N2CCOCC2)cc1)c1cc(Cl)ccc1NS(=O)(=O)c1ccc(Cl)s1`, which outcome is on record?
A: inactive

Q: With `CCC(=O)O[C@H]1[C@H](O[C@@H]2[C@@H](C)[C@H](O[C@H]3C[C@@](C)(OC)[C@@H](O)[C@H](C)O3)[C@@H](C)C(=O)O[C@H](CC)[C@@](C)(O)[C@H](O)[C@@H](C)C(=O)[C@H](C)C[C@@]2(C)O)O[C@H](C)C[C@@H]1N(C)C` as the molecule, how does the outcome read?
A: inactive
